High-throughput results deposited in PubChem by Sanford-Burnham Center for Chemical Genomics.
Only some compounds are listed: those with a hit (about 28% of all), similar ones and a draw of the others.
CYP2C19 inhib – inhibitors of human CYP2C19. P33261. CYP2C19 Supersomes, luciferin-H EGE luminescence, 30 min. 21% of 96,000 active. inhibition, % at 5 µM. AID 778;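 active means CYP2C19 inhibition above a set limit at 5 µM in the primary screen, cut at about 50% in these data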
Pyk2 oligo antag – antagonists of human Pyk2 oligomerization; Q293 cells, Pyk2 FERM NanoBiT luminescence; active compounds read low; 0.83% of 99,000 active; z-score (the deposit names both 25 µM and 10 µM);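 active means Z-score of -3 or lower, scaled per plate to the spread of control and sample wells; inactive means z-score above -3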;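 further: negative z-score means lost luminescence so less FERM oligomerization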
Target sequence (Q14289 whole entry, looked up): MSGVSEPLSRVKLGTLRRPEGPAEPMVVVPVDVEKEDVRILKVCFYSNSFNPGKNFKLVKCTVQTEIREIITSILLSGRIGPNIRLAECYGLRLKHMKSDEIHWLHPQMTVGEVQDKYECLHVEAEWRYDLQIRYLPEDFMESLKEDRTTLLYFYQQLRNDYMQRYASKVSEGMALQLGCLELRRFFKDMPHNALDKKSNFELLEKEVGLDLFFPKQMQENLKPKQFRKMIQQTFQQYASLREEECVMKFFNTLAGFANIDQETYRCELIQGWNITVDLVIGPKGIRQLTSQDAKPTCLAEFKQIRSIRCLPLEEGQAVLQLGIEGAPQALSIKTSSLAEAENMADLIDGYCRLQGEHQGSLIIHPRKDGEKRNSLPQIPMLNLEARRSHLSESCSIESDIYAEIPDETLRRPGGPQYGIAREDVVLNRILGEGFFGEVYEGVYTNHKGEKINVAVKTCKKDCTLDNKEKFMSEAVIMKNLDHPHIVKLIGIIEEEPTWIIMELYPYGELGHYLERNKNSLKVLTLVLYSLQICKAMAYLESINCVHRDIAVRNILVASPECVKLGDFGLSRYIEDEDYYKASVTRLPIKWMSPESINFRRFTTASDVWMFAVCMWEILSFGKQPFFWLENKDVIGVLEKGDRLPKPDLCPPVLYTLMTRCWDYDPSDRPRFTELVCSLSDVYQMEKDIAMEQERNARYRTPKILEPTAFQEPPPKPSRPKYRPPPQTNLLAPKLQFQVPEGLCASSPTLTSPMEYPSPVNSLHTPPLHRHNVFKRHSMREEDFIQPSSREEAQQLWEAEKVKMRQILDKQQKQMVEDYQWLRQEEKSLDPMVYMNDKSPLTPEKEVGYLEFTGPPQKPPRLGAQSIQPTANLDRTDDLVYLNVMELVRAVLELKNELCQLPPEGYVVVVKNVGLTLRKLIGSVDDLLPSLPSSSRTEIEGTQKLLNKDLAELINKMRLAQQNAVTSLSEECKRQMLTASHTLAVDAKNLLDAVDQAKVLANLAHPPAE
CYP2C9 inhib – human CYP2C9 inhibition; CYP2C9 Supersomes, luciferin-H conversion, luminescence; P11712; inhibition, % at 5 µM; AID 777; 20% of 96,000 active;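 active means blocking of liver enzyme CYP2C9 beyond about 50% at 5 µM, limit read from the data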
CYP2C19 act – increases human CYP2C19 enzyme activity; P33261; recombinant CYP2C19, luciferin-H EGE luminescence; active compounds read high; 0 = fully inhibited enzyme, 1 = untreated enzyme; activation factor at 5 µM; 96,000 tested, under 10 active; AID 1025;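 active means activation factor of at least 2 at 5 µM in the primary screen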
CYP2C9 activ – CYP2C9 (human) activation; 1.4% of 96,000 active; activation factor at 5 µM; recombinant CYP2C9, luciferin-H conversion, luminescence; active compounds read high; factor 1 = untreated enzyme, 0 = blocked;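 active means activation factor of 2 or more for CYP2C9 at a 5 µM dose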
Of the large screens only hits and unclear results are named; the others gave an inactive call.

O=C(CSc1nnc(-c2ccccc2O)o1)Oc1ccc(OCc2ccccc2)cc1	none
COC(=O)c1cccc(N(C(=O)c2cnccn2)C(C(=O)NC2CCCCC2)c2cn(C)nc2C)c1 (stereo not drawn)	none
COc1ccc(CSc2nnc(CNS(C)(=O)=O)o2)cc1	none
COc1cc2c(cc1OC)CN(Cc1cccs1)CC2	CYP2C19 inhib 65.7
CCC(=O)Nc1cccc(-c2nnc(SCC(=O)NCc3ccco3)n2C)c1	none
COC(=O)C1CCN(C(=O)c2ccccc2NC(C)=O)CC1	none
COC(=O)COc1ccc(=O)n(-c2ccccc2)n1	CYP2C19 inhib 63
Cc1cc(SCC(=O)c2ccccc2)nc(C)n1	CYP2C19 inhib 67
CCc1nc(N[C@@H](CC(C)C)C(=O)O)c2oc3ccccc3c2n1	none
C=CCON1C(=O)c2ccccc2C1=O	none
C=CCNC(=S)Nc1sc2c(c1C(=O)OCC)CC(C(C)C)OC2 (stereo not drawn)	none
COc1cc(/C=N/n2cnnc2)ccc1OC(=O)c1ccncc1	none
CCCC(=O)NC1=C(C#N)C2(CCCC2)Cc2ccccc21	none
CCCCCCSC1=C(C#N)C(c2ccc(O)cc2)CC(=O)N1 (stereo not drawn)	CYP2C19 inhib 63, Pyk2 oligo antag -3.3, CYP2C9 inhib 74
COCCCn1ccc(O)c(Cc2ccc(F)cc2)c1=O	none
O=C(O)C1CCCN1S(=O)(=O)c1ccc(Br)s1 (stereo not drawn) (tested in a mixture with another compound)	CYP2C19 inhib 59
O=c1c2ccccc2c(C=NCCc2ccccc2)c(O)n1Cc1ccccc1	CYP2C9 inhib 77.0
Cn1c(CCN2CCCCC2)nc2cc(NS(=O)(=O)c3ccc(Cl)cc3)ccc21	none
Cn1c(Cc2cccs2)nnc1SC/C=C/c1ccccc1	none (no result: CYP2C19 inhib, CYP2C9 inhib, CYP2C19 act, CYP2C9 activ)
Cc1ccc2c3c(c(SCC(=O)Nc4nccs4)nc2c1)CCCC3	none (no result: Pyk2 oligo antag)
CCCCc1ccc(CC(=O)O)cc1	none
O=C(CCn1c(=S)[nH]c2cc3c(cc2c1=O)OCO3)N1CCc2ccccc2C1	CYP2C19 inhib 91, CYP2C9 inhib 79 (no result: Pyk2 oligo antag)
CCCCOC(=O)Nc1nc(C)c(C(=O)OCC)s1	none
CCn1cc(Br)c(C(=O)N(C)Cc2ccccc2)n1	CYP2C19 inhib 92
CCOC(=O)N1CCN(C(=O)CSc2ccccc2)CC1	none
O=C(Nc1ccncc1)c1ccc2c(c1)C(=O)N(C1CCCCC1)C2=O	CYP2C19 inhib 76, CYP2C9 inhib 92
Cc1ccc(-c2nc(CS(=O)CC(=O)NCc3ccc(Cl)cc3)c(C)o2)cc1 (stereo not drawn)	none (no result: Pyk2 oligo antag)
O=C(c1ccco1)N1CCN(CC(O)Cn2c3ccccc3c3ccccc32)CC1 (stereo not drawn)	CYP2C19 inhib 83, CYP2C9 inhib 88
CC(C)C(=O)Nc1ccc(NC(=O)c2ccccc2Cl)nc1	none
Cc1ccc(S(=O)(=O)NCC(=O)OCC(=O)NC(=O)c2cccn2C)cc1	none
COc1ccc(CNC(=O)CCCn2c(SCC#N)nc3cc4c(cc3c2=O)OCO4)cc1	CYP2C19 inhib 54.4, CYP2C9 inhib 79.6
COc1ccc(CN(Cc2ccccn2)S(=O)(=O)c2ccc(-n3cnnn3)c(OC)c2)cc1	CYP2C19 inhib 89, CYP2C9 inhib 92
COC(=O)c1cc(OC)c(OC)cc1NC(=S)N1CCCC(CO)C1 (stereo not drawn)	none
COc1ccc(N2C(=O)C3CCCN3C2=O)cc1 (stereo not drawn)	none
Cc1cc(=O)[nH]c2c1c(C)nn2C1CCOC(C)(C)C1 (stereo not drawn)	none
COc1cccc(-n2nnnc2SCC(=O)Nc2cccc(C)n2)c1	none
CSc1nc(Sc2ccccc2)c2ccccc2n1	CYP2C9 inhib 84.7
CCSc1nnc([C@@H]2CCCN2C(=O)OC(C)(C)C)o1	none
CCNC(=O)N1c2ccc(OC)cc2C(C)=CC1(C)C	none
CCCCOc1ccccc1C1C(C(=O)OC)=C(C)N(C)C(C)=C1C(=O)OC	none (no result: CYP2C19 inhib, CYP2C9 inhib, CYP2C19 act, CYP2C9 activ)
Cc1oc(-c2cccs2)nc1CS(=O)CC(=O)NCCCN1CC(C)CC(C)C1 (stereo not drawn)	CYP2C9 inhib 69 (no result: Pyk2 oligo antag)
CC(C)N=C(NC#N)SCc1ccc(F)cc1	CYP2C19 inhib 95, CYP2C9 inhib 63
Cc1cccc(Cl)c1OCCCCn1ccnc1	CYP2C19 inhib 100, CYP2C9 inhib 96
CCN(CC)S(=O)(=O)c1cc(C(=O)Nc2ccccc2C(=O)O)ccc1OC	CYP2C9 inhib 86
CCC(C)[C@@H](C(=O)Nc1ccc2c(c1)OCO2)N1Cc2ccccc2C1=O (stereo partly drawn)	CYP2C19 inhib 68.7, CYP2C9 inhib 50.7 (no result: Pyk2 oligo antag)
N/C(=N\OS(=O)(=O)c1ccc(Cl)cc1)c1ccncc1	CYP2C19 inhib 68.2, CYP2C9 inhib 80.8
O=C(CCNc1ccccc1)c1cccc([N+](=O)[O-])c1	CYP2C19 inhib 67
CCCC(=O)Nc1ccccc1NC(=O)CN(C)S(=O)(=O)c1ccc(C)cc1	none
CC(=O)c1cccc(NC(=O)N2CCCC2C(=O)Nc2ccccc2C)c1 (stereo not drawn)	CYP2C9 inhib 55.7
CCOC(=O)N1CCC(NS(=O)(=O)c2ccc3c(c2)oc(=O)n3C)CC1	none
O=C(Nc1ccn(Cc2c(F)c(F)cc(F)c2F)n1)c1ccc(COc2ccc(Cl)cc2Cl)o1	CYP2C19 inhib 92, CYP2C9 inhib 99
CC1CC(C)CN(CCCNC(=O)Cc2c(C(=O)O)n(C)c3ccccc23)C1 (stereo not drawn)	none
CC(C)(C)Nc1nc(Oc2ccc(=O)n(-c3ccccc3)n2)nc(N2CCOCC2)n1	CYP2C19 inhib 54.3, CYP2C9 inhib 68.0
COc1ccc(CCNC(=O)CSc2nnc(-c3ccccc3)o2)cc1OC	CYP2C19 inhib 80.7
O=c1cc(CSc2nnnn2-c2ccccc2)nc(Nc2ccc(F)cc2)[nH]1	none
Cc1ccc(C)n1-c1ccc(N2CCOCC2)c(Br)c1	none
CCCn1c(SCC(=O)Nc2cc(Cl)ccc2OC)n[nH]c1=O	CYP2C19 inhib 90
COCC(=O)NCCSc1c(C)[nH]c2ccccc12	CYP2C19 inhib 58 (no result: Pyk2 oligo antag)
COc1ccc(S(=O)(=O)NCCC(=O)NC2CCCCCCC2)cc1	none (no result: CYP2C19 inhib, CYP2C9 inhib, CYP2C19 act, CYP2C9 activ)
O=C1c2cccc3c(O)ccc(c23)C(=O)N1Cc1ccccc1	CYP2C19 inhib 63.5
CC(C)c1ccc(Oc2cccc(C(=O)/C(C#N)=C/N(C)C)c2)cc1	CYP2C19 inhib 98, CYP2C9 inhib 85
CC(C)(C)n1nnnc1C(c1ccccc1)N1CCc2ccccc2C1 (stereo not drawn)	CYP2C19 inhib 54
COc1ccc(OC)c(NC(=O)CSc2nnc(Cn3nnc4ccccc43)n2C)c1	none
CCOC(=O)c1[nH]c2cc(OC)c(OC)cc2c1NC(=O)CN1CCN(c2ccc(OC)cc2)C(C)C1 (stereo not drawn)	none (no result: Pyk2 oligo antag)
COc1cccc(-n2nnnc2SCC(=O)NCc2ccco2)c1	none
CC1CC(C)CN(c2cc(=O)n(Cc3ccc(F)cc3)c(=O)[nH]2)C1 (stereo not drawn)	none (no result: Pyk2 oligo antag)
Cc1cc(C)n2nc(SCc3cc(=O)oc4cc(O)ccc34)nc2n1	none (no result: Pyk2 oligo antag)
